This is an account of results in PubChem BioAssay (NCATS).

Records with an inconclusive call do not appear. Where a call stands in place of a potency, no number is given. Calls of active or inactive are those of the source. Calls follow the shape of the dose curve; as a rule, active = well fitted curve in the direction sought with a large enough effect; inconclusive = small, poorly fitted or top-dose-only effect, or another doubt; inactive = no such curve, though single readings can be large; an effect the other way counts as inactive or inconclusive.

Test [1] concerns the target Aldehyde dehydrogenase, mitochondrial (Homo sapiens) (UniProt P05091). Description: qHTS for Inhibitors of the Aldehyde Dehydrogenase Family (ALDH2) Primary screen (AID 2061308). Also: nearly all actives have a fitted effect of over 55% in size. As to conditions: ALDH2 enzyme inhibition qHTS, 1536-well; series mostly up to 56 µM. Background: In qHTS, concentration-response curves come from the screen itself.
For test [2], the target named is Retinaldehyde dehydrogenase 3 (Homo sapiens) (UniProt P47895). Put plainly: qHTS for Inhibitors of the Aldehyde Dehydrogenase Family (ALDH1A3) Primary screen (AID 2061315). Particulars: ALDH inhibition qHTS; series mostly up to 56 µM.

On to `O=C(NC1CCCc2c1cnn2-c1ccc(F)cc1F)c1ccn[nH]1` (stereo not drawn), for which the Potency entry in test [1] and in test [2] was “inactive” in each case.

For `O=[N+]([O-])c1cccc(CSc2nc3ncc(Br)cc3[nH]2)c1`, the Potency entry in test [1] and in test [2] was “inactive” throughout.

With `Cc1ccc(=O)n(CC(=O)NCCc2ccccc2)n1`, the Potency result in test [1] and in test [2] was “inactive” throughout.

For the compound `c1ccc(CNc2nc(-c3cccs3)nc3ccccc23)cc1`, the Potency entry in test [1] and in test [2] was “inactive” throughout.

Turning to `CCOc1ccc(-c2csc(N3CCC(C(N)=O)CC3)n2)cc1`, the Potency result in test [1] and in test [2] was “inactive” throughout.

In the case of `COc1ccccc1/C=C/C(=O)NCCc1nc2ccccc2n1CCOc1ccc(C)cc1`, the Potency result in test [1] and in test [2] was “inactive” in each case.

Consider `c1ccc(COc2cccc(-c3nc4ccccc4s3)c2)cc1`, for which the Potency entry in test [1] and in test [2] was “inactive” in each case.

Consider `CC(C)(C)OC(=O)N[C@@H](Cc1ccc(O[S+](=O)([O-])c2cccc3cnccc23)cc1)C(=O)Nc1ccc(-c2ccccc2)cc1`, for which the Potency entry in test [1] and in test [2] was “inactive” throughout.

Consider `Cn1c2cc(S(C)(=O)=O)sc2c2cnn(Cc3ccccc3F)c(=O)c21`, for which the Potency result in test [1] and in test [2] was “inactive” in each case.

As to `CC(C)(C)N[S+](=O)([O-])c1cccc(-c2nnc(SCc3ccc(C(=O)O)cc3)n2-c2ccc(F)cc2)c1`, the Potency result in test [1] and in test [2] was “inactive” in each case.

For the compound `Cc1cc(NS(=O)(=O)c2cc3c(cc2F)NC(=O)CC3)ccc1F`, the Potency result in test [1] and in test [2] was “inactive” in each case.

With `Cc1noc(C)c1-c1ccc2ncnc(NCc3ccc(F)c(F)c3)c2c1`, the Potency result in test [1] and in test [2] was “inactive” in each case.

On to `O=C1c2ccccc2C(=O)N1Cc1ccccc1`, for which the Potency result in test [1] and in test [2] was “inactive” each time.

Regarding `Cc1cn([C@H]2C[C@H](N[S+](=O)([O-])Cc3cc(Cl)cc(Cl)c3)[C@@H](CO)O2)c(=O)[nH]c1=O`, the Potency result in test [1] and in test [2] was “inactive” throughout.
